Experiment in all cases: DAPPL (digital affinity profiling via proximity ligation, sequencing); 10 mM Tris-HCl pH 7.5, 50 mM NaCl, 1 mM DTT, 4% glycerol, room temperature, 30 min; GST-TFs on glutathione beads, 16-mer random dsDNA library, 0.1% formaldehyde crosslink after washing; high values mean tight binding
One assay has as its target T1, FLI1 (Homo sapiens, UniProt Q01543 1-452).
T1 sequence: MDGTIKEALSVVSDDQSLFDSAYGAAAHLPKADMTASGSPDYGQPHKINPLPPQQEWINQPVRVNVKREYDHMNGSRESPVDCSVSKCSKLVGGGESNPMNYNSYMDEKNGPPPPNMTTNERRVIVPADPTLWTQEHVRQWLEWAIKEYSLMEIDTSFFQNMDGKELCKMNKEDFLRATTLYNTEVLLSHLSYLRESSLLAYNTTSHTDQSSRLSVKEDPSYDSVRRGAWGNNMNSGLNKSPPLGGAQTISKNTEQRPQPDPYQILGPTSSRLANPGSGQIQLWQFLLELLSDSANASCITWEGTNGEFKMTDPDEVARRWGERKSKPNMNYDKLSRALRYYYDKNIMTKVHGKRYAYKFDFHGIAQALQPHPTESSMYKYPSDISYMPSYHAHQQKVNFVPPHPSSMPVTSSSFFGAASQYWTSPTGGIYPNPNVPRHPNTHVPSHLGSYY
To be noted: protein: recombinant; tags: N-terminal GST; dsDNA, one strand shown. In short, it runs like this: (§1)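 Binding signal is given per hexamer as its read frequency for a factor divided by its frequency in the tag-only sample. GST-fused human transcription factors were expressed in yeast, captured on glutathione beads, barcoded with DNA and pooled with that sample, then incubated with 200 nmole of a 16-mer random double-stranded DNA library in Tris/NaCl/DTT/glycerol buffer for 30 min at room temperature. The pools were then washed, crosslinked, proximity-ligated, amplified by PCR and sequenced on an Illumina NextSeq500.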

The target of a further assay is T2, ELK1 (Homo sapiens, UniProt P19419 1-428).
T2 sequence: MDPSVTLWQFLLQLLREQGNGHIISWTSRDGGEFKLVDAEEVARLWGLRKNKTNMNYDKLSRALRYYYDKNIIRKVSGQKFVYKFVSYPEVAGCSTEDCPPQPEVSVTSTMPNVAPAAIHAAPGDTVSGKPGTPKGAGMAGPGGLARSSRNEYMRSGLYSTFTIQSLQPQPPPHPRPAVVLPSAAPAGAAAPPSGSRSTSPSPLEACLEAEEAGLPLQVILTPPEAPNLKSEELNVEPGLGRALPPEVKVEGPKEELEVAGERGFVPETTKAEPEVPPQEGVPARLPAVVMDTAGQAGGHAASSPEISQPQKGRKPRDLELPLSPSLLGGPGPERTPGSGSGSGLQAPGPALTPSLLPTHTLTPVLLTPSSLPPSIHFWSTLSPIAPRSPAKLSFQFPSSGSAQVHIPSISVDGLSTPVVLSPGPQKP
As to conditions: protein: recombinant; tags: N-terminal GST; dsDNA, one strand shown. Summed up: as §1

Another assay concerns the target T3, GABPA (Homo sapiens, UniProt Q06546 1-454).
T3 sequence: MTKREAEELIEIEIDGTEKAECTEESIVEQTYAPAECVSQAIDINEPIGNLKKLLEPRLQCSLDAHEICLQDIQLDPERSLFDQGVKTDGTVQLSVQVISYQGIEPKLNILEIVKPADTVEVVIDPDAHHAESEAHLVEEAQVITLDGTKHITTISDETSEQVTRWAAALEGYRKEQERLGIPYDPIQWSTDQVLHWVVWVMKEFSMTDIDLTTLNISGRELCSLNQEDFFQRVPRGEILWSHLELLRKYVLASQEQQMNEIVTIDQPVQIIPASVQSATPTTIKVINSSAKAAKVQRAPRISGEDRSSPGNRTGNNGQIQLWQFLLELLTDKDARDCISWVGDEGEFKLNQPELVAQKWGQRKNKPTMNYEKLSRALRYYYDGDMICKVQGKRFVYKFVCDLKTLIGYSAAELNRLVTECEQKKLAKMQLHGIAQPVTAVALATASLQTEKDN
To be noted: protein: recombinant; tags: N-terminal GST; dsDNA, one strand shown. In short, it runs like this: as §1

A further assay concerns the target T4, ERG (Homo sapiens, UniProt P11308 1-479).
T4 sequence: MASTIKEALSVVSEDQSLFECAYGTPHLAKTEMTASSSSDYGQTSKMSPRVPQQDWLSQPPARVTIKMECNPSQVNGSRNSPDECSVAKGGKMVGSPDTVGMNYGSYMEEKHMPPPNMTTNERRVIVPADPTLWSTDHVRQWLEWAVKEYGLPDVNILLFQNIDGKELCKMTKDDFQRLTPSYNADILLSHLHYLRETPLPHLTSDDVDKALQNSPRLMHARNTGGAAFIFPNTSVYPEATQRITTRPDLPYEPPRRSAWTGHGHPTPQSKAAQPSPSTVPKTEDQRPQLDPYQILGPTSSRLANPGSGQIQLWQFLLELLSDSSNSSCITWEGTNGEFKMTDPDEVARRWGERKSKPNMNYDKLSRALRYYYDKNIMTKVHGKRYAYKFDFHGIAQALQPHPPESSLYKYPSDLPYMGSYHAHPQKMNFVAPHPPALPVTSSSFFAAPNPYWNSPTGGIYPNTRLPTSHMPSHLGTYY
To be noted: protein: recombinant; tags: N-terminal GST; dsDNA, one strand shown. Summed up: as §1

The target in a further assay is ELF1 (Homo sapiens, UniProt P32519 1-619). As to conditions: protein: recombinant; tags: N-terminal GST; dsDNA, one strand shown. Summed up: as §1
Sequence of ELF1 (P32519 whole entry): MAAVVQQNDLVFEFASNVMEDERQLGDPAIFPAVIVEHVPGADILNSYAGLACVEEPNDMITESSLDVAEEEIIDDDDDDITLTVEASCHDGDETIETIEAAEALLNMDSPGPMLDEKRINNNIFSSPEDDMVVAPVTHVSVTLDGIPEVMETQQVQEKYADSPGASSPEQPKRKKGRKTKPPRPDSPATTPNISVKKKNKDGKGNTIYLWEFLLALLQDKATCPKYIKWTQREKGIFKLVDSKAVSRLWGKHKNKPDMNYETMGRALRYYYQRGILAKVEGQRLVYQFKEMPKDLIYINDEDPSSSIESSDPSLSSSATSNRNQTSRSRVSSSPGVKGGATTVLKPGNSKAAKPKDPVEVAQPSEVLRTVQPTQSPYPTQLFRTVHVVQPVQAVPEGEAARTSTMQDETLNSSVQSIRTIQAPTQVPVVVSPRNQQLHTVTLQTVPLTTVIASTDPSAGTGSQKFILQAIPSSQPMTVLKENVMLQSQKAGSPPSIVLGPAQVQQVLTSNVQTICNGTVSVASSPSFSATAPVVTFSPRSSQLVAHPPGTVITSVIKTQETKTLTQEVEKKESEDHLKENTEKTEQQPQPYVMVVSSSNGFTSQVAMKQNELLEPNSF
A further assay concerns the target T5, EHF (Homo sapiens, UniProt Q9NZC4 1-300).
T5 sequence: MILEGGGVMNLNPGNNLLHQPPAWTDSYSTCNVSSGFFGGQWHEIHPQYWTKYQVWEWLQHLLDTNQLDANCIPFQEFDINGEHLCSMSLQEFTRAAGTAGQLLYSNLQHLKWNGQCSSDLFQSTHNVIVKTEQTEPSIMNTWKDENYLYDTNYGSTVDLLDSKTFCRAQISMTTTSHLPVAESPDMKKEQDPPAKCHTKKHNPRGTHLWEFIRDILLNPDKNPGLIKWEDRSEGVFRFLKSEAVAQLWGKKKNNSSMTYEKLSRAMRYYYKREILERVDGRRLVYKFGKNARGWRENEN
To be noted: protein: recombinant; tags: N-terminal GST; dsDNA, one strand shown. In short, it runs like this:
as §1

In a further assay the target is SPI1 (Homo sapiens, UniProt P17947 1-270). As to conditions: protein: recombinant; tags: N-terminal GST; dsDNA, one strand shown. Summed up: as §1
A further assay concerns the target SPIB (Homo sapiens, UniProt Q01892 1-262). As to conditions: protein: recombinant; tags: N-terminal GST; dsDNA, one strand shown. Summed up:
as §1

Another assay concerns the target T6, ELK3 (Homo sapiens, UniProt P41970 1-407).
T6 sequence: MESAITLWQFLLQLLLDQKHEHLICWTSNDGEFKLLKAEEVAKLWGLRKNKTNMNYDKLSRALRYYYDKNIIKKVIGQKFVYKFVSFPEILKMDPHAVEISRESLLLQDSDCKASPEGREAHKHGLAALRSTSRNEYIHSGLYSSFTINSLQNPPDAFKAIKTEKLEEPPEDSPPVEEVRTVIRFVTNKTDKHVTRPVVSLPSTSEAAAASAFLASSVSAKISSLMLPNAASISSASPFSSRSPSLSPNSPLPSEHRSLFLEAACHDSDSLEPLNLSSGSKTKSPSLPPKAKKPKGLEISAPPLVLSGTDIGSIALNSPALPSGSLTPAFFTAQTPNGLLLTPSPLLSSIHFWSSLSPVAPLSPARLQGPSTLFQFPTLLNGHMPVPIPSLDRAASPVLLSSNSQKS
As to conditions: protein: recombinant; tags: N-terminal GST; dsDNA, one strand shown. Summed up: as §1

The target of another assay is T7, FEV (Homo sapiens, UniProt Q99581 1-238).
T7 sequence: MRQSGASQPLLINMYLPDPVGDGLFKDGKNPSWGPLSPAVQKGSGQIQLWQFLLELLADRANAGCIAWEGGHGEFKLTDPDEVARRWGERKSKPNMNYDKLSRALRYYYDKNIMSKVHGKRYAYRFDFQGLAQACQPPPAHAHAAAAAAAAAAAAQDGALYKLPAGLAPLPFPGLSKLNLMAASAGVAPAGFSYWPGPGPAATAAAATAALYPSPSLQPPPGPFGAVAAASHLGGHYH
As to conditions: protein: recombinant; tags: N-terminal GST; dsDNA, one strand shown. In short, it runs like this: as §1

In the next assay the target is ETV5 (Homo sapiens, UniProt P41161 1-510). As to conditions: protein: recombinant; tags: N-terminal GST; dsDNA, one strand shown. In short, it runs like this: as §1
Sequence of ETV5 (P41161 whole entry): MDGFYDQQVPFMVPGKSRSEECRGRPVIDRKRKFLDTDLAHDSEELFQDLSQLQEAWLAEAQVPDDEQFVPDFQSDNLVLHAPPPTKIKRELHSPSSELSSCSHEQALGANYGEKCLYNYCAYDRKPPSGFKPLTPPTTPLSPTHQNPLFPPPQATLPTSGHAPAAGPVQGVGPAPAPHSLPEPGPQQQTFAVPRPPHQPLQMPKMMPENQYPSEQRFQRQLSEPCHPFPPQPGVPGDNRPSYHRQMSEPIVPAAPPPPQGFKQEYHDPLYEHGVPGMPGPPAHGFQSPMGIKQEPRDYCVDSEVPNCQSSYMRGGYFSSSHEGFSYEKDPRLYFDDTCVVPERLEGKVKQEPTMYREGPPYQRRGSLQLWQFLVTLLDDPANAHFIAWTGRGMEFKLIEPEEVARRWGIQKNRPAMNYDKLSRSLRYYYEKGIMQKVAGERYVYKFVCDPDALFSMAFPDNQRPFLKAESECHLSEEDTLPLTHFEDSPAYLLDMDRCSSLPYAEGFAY
The target in a further assay is HSF1 (Homo sapiens, UniProt Q00613 1-529). To be noted: protein: recombinant; tags: N-terminal GST; chain copies: 3; dsDNA, one strand shown. Summed up:
as §1

Another assay deals with ELF4 (Homo sapiens, UniProt Q99607 1-663). To be noted: protein: recombinant; tags: N-terminal GST; dsDNA, one strand shown. Summed up: as §1
Sequence of ELF4 (Q99607 whole entry): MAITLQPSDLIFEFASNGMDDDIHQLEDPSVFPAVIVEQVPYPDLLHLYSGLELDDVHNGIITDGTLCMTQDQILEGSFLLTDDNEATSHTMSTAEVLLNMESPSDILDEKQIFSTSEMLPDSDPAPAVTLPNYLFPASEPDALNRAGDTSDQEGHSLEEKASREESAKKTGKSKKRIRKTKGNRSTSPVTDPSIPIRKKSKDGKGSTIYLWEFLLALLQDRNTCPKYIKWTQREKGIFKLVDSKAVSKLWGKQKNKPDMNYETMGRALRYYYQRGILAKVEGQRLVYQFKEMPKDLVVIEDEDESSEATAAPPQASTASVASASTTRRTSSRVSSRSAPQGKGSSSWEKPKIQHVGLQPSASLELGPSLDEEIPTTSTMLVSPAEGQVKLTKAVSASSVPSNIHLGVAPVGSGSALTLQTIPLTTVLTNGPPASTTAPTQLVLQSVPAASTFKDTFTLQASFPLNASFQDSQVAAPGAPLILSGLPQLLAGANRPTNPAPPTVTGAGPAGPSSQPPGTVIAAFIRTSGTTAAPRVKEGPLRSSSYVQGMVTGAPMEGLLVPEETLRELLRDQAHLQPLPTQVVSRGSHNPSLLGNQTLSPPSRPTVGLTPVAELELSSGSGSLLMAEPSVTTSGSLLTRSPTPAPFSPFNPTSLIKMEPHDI
Another assay addresses T8, ELK4 (Homo sapiens, UniProt P28324-2 1-405).
T8 sequence: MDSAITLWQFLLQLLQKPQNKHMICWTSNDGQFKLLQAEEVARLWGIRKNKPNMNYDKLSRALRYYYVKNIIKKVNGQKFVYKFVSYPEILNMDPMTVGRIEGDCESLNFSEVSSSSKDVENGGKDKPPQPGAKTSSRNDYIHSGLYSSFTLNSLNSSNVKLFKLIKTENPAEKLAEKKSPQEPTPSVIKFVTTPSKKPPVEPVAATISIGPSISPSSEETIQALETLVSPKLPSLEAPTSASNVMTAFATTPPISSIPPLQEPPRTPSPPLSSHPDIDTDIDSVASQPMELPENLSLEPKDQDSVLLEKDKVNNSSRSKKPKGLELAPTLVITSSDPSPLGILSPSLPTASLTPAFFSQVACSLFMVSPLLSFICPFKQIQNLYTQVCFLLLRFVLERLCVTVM
To be noted: protein: recombinant; tags: N-terminal GST; dsDNA, one strand shown. Summed up:
as §1

The next assay concerns the target T9, ETV2 (Homo sapiens, UniProt O00321 1-342).
T9 sequence: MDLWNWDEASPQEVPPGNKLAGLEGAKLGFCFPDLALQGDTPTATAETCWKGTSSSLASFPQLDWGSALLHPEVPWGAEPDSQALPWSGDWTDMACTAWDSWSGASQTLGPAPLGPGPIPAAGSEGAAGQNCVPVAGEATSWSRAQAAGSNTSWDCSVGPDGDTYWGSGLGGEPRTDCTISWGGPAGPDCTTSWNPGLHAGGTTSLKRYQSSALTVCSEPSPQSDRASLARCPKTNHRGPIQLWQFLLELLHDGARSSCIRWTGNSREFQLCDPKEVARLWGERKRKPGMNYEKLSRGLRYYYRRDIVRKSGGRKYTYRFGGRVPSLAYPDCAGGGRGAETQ
As to conditions: protein: recombinant; tags: N-terminal GST; dsDNA, one strand shown. In short, it runs like this:
as §1

The target in a further assay is T10, ELF3 (Homo sapiens, UniProt P78545 1-371).
T10 sequence: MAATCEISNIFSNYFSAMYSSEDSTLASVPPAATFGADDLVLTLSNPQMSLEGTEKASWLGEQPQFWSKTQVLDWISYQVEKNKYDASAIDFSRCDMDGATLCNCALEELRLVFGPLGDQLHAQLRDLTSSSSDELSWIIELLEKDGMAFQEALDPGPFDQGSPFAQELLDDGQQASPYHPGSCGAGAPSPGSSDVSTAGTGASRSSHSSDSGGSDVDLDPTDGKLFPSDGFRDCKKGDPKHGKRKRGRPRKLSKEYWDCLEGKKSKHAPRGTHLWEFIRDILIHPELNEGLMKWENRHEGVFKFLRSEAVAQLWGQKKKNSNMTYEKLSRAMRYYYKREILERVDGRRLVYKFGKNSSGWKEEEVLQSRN
To be noted: protein: recombinant; tags: N-terminal GST; dsDNA, one strand shown. In short, it runs like this: as §1

A further assay addresses ETV1 (Homo sapiens, UniProt P50549 1-477). As to conditions: protein: recombinant; tags: N-terminal GST; dsDNA, one strand shown. Summed up: as §1

Sequence of SPIB (Q01892 whole entry): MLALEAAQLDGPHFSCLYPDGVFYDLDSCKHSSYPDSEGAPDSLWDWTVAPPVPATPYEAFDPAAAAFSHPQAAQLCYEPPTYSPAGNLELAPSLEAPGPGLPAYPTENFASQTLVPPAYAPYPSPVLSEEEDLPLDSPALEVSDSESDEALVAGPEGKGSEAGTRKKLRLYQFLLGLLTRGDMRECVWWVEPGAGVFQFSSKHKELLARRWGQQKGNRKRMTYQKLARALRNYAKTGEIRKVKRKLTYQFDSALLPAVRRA
Sequence of ETV1 (P50549 whole entry): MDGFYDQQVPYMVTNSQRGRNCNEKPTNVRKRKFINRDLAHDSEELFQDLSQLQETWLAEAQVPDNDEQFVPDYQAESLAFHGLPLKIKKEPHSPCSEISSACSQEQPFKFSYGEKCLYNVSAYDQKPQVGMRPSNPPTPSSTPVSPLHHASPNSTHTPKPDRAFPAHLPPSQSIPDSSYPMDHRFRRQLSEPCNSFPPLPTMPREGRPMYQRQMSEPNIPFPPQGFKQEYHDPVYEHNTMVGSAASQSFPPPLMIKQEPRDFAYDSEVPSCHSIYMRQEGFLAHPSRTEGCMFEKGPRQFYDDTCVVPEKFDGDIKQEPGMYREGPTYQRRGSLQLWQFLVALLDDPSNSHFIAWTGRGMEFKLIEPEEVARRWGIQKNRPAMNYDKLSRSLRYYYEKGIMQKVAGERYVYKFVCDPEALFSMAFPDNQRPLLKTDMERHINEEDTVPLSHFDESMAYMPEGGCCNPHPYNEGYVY
Sequence of HSF1 (Q00613 whole entry): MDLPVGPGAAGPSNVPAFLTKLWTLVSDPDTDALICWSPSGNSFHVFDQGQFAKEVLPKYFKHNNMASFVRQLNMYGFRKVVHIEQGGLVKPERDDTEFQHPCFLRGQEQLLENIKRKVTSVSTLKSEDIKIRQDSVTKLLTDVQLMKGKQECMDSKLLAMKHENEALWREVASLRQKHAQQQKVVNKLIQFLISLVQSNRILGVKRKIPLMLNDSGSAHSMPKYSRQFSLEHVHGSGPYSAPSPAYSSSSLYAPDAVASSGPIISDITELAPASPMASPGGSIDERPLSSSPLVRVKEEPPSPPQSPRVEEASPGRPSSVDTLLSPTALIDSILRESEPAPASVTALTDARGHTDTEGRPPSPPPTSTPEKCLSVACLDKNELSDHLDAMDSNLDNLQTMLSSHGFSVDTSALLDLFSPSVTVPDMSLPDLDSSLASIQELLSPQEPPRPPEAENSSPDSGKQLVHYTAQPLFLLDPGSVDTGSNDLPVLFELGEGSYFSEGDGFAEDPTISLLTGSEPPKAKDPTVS

Consider CGTTCA, for which the binding signal is 1.11 fold enrichment (6-mer frequency, TF over GST control) in the assay with FLI1; 1.24 fold enrichment (6-mer frequency, TF over GST control) with ELK1; 1.24 fold enrichment (6-mer frequency, TF over GST control) with GABPA; 1.09 fold enrichment (6-mer frequency, TF over GST control) with ERG; 1.13 fold enrichment (6-mer frequency, TF over GST control) with ELF1; 1.18 fold enrichment (6-mer frequency, TF over GST control) with EHF. Besides, the binding signal with SPI1 was 1.16 fold enrichment (6-mer frequency, TF over GST control); with SPIB, 1.2 fold enrichment (6-mer frequency, TF over GST control); in the assay with ELK3, 1.07 fold enrichment (6-mer frequency, TF over GST control); with FEV it was 1.25 fold enrichment (6-mer frequency, TF over GST control); with ETV5 it was 1.16 fold enrichment (6-mer frequency, TF over GST control); in the assay with HSF1 it was 1.03 fold enrichment (6-mer frequency, TF over GST control). For the same sequence, the binding signal in the assay with ELF4 is 1.17 fold enrichment (6-mer frequency, TF over GST control); with ELK4, 1.14 fold enrichment (6-mer frequency, TF over GST control); with ETV2, 1.19 fold enrichment (6-mer frequency, TF over GST control); with ELF3 it was 1.13 fold enrichment (6-mer frequency, TF over GST control); with ETV1, 1.18 fold enrichment (6-mer frequency, TF over GST control).

(Values after paper PMC7862700, “An all-to-all approach to the identification of sequence-specific readers for epigenetic DNA modifications on cytosine”.)
